Reference: PubChem BioAssay (Tox21)
“And” between values parts separate entries of the source, which are not always exact repeats. Equal entries are not always repeated. Results filed as inconclusive are left out. A structure can be active in one record and inactive in another. The source made the active and inactive calls. Unless noted, calls come from the whole dose curve; as a rule, active = well fitted curve in the direction sought with a large enough effect in the repeat runs; inconclusive = weak or mixed curves; inactive = no such curve, though single readings can be large; an effect the other way counts as inactive or inconclusive.

What was measured:
[1] = qHTS assay to identify small molecule agonists of the peroxisome proliferator-activated receptor delta (PPARd) signaling pathway - cell viability counter screen (AID 743211); note: nearly all actives have a fitted effect of over 55% in size
In short: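 PPARd-bla HEK293H cells (3000/well) were pre-incubated 5 h at 37 C, then exposed to compound for 17 h at 37 C. After 2 h with LiveBLAzer substrate, CellTiter-Glo was added to the same wells; luminescence read after 30 min at room temperature.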

[2] = molecular target: Peroxisome proliferator-activated receptor delta (Homo sapiens) (UniProt Q03181); assay: qHTS assay to identify small molecule agonists of the peroxisome proliferator-activated receptor delta (PPARd) signaling pathway (AID 743212; calls by dose curve)
In short: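 Quantitative high-throughput agonist screen in a HEK293H beta-lactamase reporter line under UAS control. Compounds in DMSO, at 37 C. Fluorescence read after 2 h with FRET substrate at room temperature.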

[3] = qHTS assay to identify small molecule antagonists of the peroxisome proliferator-activated receptor delta (PPARd) signaling pathway - cell viability counter screen (AID 743213); note: nearly all actives have a fitted effect of over 50% in size
In short: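 Luminescence from CellTiter-Glo, added after the bla read and incubated 30 min at room temperature, gives viability of HEK293H PPARd-bla cells exposed to compounds for 17 h at 37 C with 300 nM L165041.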

[4] = molecular target: Vitamin D3 receptor (Homo sapiens) (UniProt P11473); assay: qHTS assay to identify small molecule agonists of the vitamin D receptor (VDR) signaling pathway (AID 743222; calls by dose curve)
In short: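 VDR-bla cells, 2,000/well; 4 h preincubation 37C; cpd (DMSO) 16 h; LiveBLAzer B/G substrate 2 h RT; fluorescence intensity read.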

[5] = molecular target: Vitamin D3 receptor (Homo sapiens) (UniProt P11473); assay: qHTS assay to identify small molecule antagonists of the vitamin D receptor (VDR) signaling pathway (AID 743223; active = well fitted inhibition curve with a large enough effect in the signal ratio in the repeat runs, not every such curve was filed as active; the % refers to the signal ratio)
In short: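 VDR-bla cells were treated with compound plus 3 nM final 1alpha,25-dihydroxyvitamin D3 for 16 h at 37C. Beta-lactamase reporter read by B/G FRET substrate fluorescence after 2 h at room temperature. qHTS format.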

[6] = qHTS assay to identify small molecule agonists of the vitamin D receptor (VDR) signaling pathway - cell viability counter screen (AID 743224); note: nearly all actives have a fitted effect of over 50% in size; note: potency is the fitted concentration of half-maximal effect
In short: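 Luminescence from CellTiter-Glo, read after 30 min at room temperature, reports viability of VDR-bla cells treated with compounds for 16 h at 37C in the wells used for the beta-lactamase FRET read.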

[7] = qHTS assay to identify small molecule antagonists of the vitamin D receptor (VDR) signaling pathway - cell viability counter screen (AID 743225); note: nearly all actives have a fitted effect of over 50% in size
In short: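 VDR-UAS-bla HEK 293T cells were plated and incubated 4 h at 37C, then dosed with compound plus 3 nM (final) 1-alpha,25-dihydroxyvitamin D3 for 16 h. After the 2 h beta-lactamase read, viability in the same wells was read as CellTiter-Glo luminescence after 30 min at room temperature.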

[8] = qHTS assay to identify small molecule agonists of the NFkB signaling pathway (AID 1159509; active = well fitted curve in the direction sought with a large enough effect in the signal ratio in the repeat runs, not every such curve was filed as active; the % refers to the signal ratio; note: series mostly up to about 61 µM)
In short: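 After overnight attachment, reporter cells received test compounds, DMSO or positive controls and were incubated 5 hr at 37 C. FRET substrate was then added for 1.5 hr at room temperature before dual-emission fluorescence reading.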

[9] = qHTS assay to identify small molecule agonists of the NFkB signaling pathway - cell viability counter screen (AID 1159515; calls by dose curve; note: series mostly up to about 61 µM; nearly all actives have a fitted effect of over 55% in size)
In short: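 Luminescence from CellTiter-Glo (30 min, room temperature) gives viability, measured in the same wells as the beta-lactamase reporter read. Cells were NFkB-bla ME-180, 2,000 per well, treated 5 hr with compounds.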

[10] = qHTS assay to identify small molecule agonists of the endoplasmic reticulum stress response signaling pathway - cell viability counter screen (AID 1159517; calls by dose curve;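 note: HeLa cells carrying an ER stress response element beta-lactamase reporter; series mostly up to about 61 µM; nearly all actives have a fitted effect of over 50% in size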)
In short: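 Counter-screen wells were identical to the reporter wells. Cells were plated at 1,500 per well and dosed for 5 hr, then read for luminescence 30 min after CellTiter-Glo addition.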

[11] = qHTS assay to identify small molecule antagonists of the retinoid-related orphan receptor gamma (ROR-gamma) signaling pathway - cell viability counter screen (AID 1159520); note: nearly all actives have a fitted effect of over 50% in size
In short: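 Tet-on ROR gamma CHO cells were given compounds for 2 hr, then doxycycline hyclate at 1 uM final, and incubated 16 hr at 37 C. Viability was measured as ATP content by CellTiter-Glo luminescence.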

[12] = qHTS assay to identify small molecule agonists of the AP-1 signaling pathway - cell viability counter screen (AID 1159525; calls by dose curve; note: nearly all actives have a fitted effect of over 55% in size)
In short: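 AP-1-bla ME-180 cells in Opti-MEM with 0.5% dialyzed FBS, compound exposure 5 h at 37 C in 15-point titration. Viability read in the same wells as ATP content by CellTiter-Glo luminescence, normalised to tetra-n-octylammonium bromide and DMSO controls.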

[13] = qHTS assay to identify small molecule agonists of the AP-1 signaling pathway (AID 1159526; calls by dose curve)
[14] = molecular target: Peroxisome proliferator-activated receptor delta (Homo sapiens) (UniProt Q03181); assay: qHTS assay to identify small molecule antagonists of the peroxisome proliferator-activated receptor delta (PPARd) signaling pathway (AID 743215; active = well fitted inhibition curve with a large enough effect in the signal ratio in the repeat runs, not every such curve was filed as active; the % refers to the signal ratio;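 note: cells stimulated with agonist L165041 at 300 nM final during compound exposure; series mostly up to about 62 µM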)
In short: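 Read-out is beta-lactamase FRET fluorescence, measured 2 h after substrate addition at room temperature. Beforehand, UAS-bla HEK293H cells carrying the PPARd reporter were exposed to compounds with L165041 at 300 nM final for 17 h at 37 C.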

[15] = qHTS assay to identify small molecule antagonists of the farnesoid-X-receptor (FXR) signaling pathway - cell viability counter screen (AID 743221; active = well fitted cell-killing curve with a large enough effect in the repeat runs, not every such curve was filed as active; note: nearly all actives have a fitted effect of over 50% in size)
In short: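 GeneBLAzer FXR-UAS-bla HEK 293T cells, compound plus chenodeoxycholic acid (50 uM final), 16 h at 37 C. CellTiter-Glo added to the same wells after the beta-lactamase read; luminescence read after 30 min at room temperature as viability.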

[16] = molecular target: Nuclear receptor ROR-gamma (Homo sapiens) (UniProt P51449); assay: qHTS assay to identify small molecule antagonists of the retinoid-related orphan receptor gamma (ROR-gamma) signaling pathway (AID 1159521; note: nearly all actives have a fitted effect of over 50% in size; note: potency is the fitted concentration of half-maximal effect)
In short: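 Tet-on ROR-gamma CHO cells with ROR response element-luciferase reporter; compounds added 2 hr before 1 uM doxycycline induction, then 16 hr at 37 C. Antagonism scored as decreased ONE-Glo luminescence.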

[17] = molecular target: Bile acid receptor (Homo sapiens) (UniProt Q96RI1); assay: qHTS assay to identify small molecule antagonists of the farnesoid-X-receptor (FXR) signaling pathway (AID 743217; active = well fitted inhibition curve with a large enough effect in the signal ratio in the repeat runs, not every such curve was filed as active; the % refers to the signal ratio)
In short: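 HEK 293T FXR-UAS-bla, 5000 cells/well; compound + CDCA 50 uM final; 16 h, 37 °C; B/G FRET substrate 2 h RT; fluorescence.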

[18] = qHTS assay to identify small molecule agonists of the farnesoid-X-receptor (FXR) signaling pathway - cell viability counter screen (AID 743218); note: nearly all actives have a fitted effect of over 45% in size; note: potency is the fitted concentration of half-maximal effect
In short: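 HEK 293T FXR-bla cells; 5 h pre-incubation, 16 h compound exposure at 37 C; LiveBLAzer substrate 2 h RT, then CellTiter-Glo 30 min RT, luminescence.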

[19] = molecular target: Bile acid receptor (Homo sapiens) (UniProt Q96RI1); assay: qHTS assay to identify small molecule agonists of the farnesoid-X-receptor (FXR) signaling pathway (AID 743220; active = well fitted activation curve with a large enough effect in the signal ratio in the repeat runs, not every such curve was filed as active; the % refers to the signal ratio)
In short: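 Beta-lactamase reporter under UAS control in GeneBLAzer FXR HEK 293T cells (5000/well) measured with LiveBLAzer FRET substrate after 2 h at room temperature. Compound exposure lasted 16 h at 37C.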

Measured: Potency

Bile acid receptor (Homo sapiens), sequence (Q96RI1 whole entry, looked up): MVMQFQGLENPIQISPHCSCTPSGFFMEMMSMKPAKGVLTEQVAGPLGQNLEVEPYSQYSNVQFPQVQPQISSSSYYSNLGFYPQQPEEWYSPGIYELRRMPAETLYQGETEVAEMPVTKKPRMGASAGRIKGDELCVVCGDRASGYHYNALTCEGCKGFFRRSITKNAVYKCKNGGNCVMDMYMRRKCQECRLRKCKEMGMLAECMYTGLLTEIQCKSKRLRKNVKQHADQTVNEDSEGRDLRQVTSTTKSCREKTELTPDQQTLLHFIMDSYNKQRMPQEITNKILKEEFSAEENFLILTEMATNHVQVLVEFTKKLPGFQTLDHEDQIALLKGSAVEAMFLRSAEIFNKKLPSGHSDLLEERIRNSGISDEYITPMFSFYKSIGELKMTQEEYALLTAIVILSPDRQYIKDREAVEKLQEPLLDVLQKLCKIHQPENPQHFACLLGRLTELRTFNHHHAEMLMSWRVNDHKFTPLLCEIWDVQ
Peroxisome proliferator-activated receptor delta (Homo sapiens), sequence (Q03181 whole entry, looked up): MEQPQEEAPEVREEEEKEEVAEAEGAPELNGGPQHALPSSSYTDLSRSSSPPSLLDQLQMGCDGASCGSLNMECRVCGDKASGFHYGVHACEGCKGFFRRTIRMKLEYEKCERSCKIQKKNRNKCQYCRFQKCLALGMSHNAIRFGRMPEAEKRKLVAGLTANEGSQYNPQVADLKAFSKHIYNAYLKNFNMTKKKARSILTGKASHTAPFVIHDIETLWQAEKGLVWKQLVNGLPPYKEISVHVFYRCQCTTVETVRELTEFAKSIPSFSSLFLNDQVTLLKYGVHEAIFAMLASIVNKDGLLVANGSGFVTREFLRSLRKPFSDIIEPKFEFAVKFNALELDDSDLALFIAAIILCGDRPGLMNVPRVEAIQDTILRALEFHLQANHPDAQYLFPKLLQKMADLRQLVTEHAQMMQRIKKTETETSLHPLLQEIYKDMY
Vitamin D3 receptor (Homo sapiens), sequence (P11473 whole entry, looked up): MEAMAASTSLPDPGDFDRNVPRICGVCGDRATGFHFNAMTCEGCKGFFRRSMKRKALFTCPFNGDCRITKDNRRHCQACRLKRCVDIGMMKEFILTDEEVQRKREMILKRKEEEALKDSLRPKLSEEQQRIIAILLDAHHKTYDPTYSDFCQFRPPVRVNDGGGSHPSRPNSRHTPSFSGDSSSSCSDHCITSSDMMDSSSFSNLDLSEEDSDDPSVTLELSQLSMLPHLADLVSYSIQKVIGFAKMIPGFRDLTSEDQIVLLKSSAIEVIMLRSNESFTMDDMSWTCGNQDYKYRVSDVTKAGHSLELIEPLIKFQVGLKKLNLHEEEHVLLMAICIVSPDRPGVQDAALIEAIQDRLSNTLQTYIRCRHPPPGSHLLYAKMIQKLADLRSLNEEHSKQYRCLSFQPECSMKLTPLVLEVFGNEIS

CCOP(=S)(Oc1ccc([N+](=O)[O-])cc1)c1ccccc1 (stereo not given)
not listed: [14] | [15] | [16] | [17] | [18] | [19]
inactive: all other assays above

CCOC(=O)COc1cc(-c2nn(C)c(OC(F)F)c2Cl)c(F)cc1Cl
not listed: [1] | [5] | [17] | [18] | [19]
inactive: all other assays above

O=[N+]([O-])c1ccccc1CCl
not listed: [5] | [13]
inactive: all other assays above

CC1(C)[C@H](C=C(Cl)Cl)[C@@H]1C(=O)O[C@@H](C#N)c1cccc(Oc2ccccc2)c1
active: [16] 54.5 µM
not listed: [1] | [2] | [7] | [13] | [14] | [17] | [19]
inactive: all other assays above

C(=NC1CCCCC1)=NC1CCCCC1
inactive and 24.5 µM (active): [6]
active: [18] 11 µM
not listed: [1] | [4] | [5] | [11] | [14] | [17]
inactive: all other assays above

CC(C)(Cl)[N+](=O)[O-]
not listed: [5] | [10] | [15]
inactive: all other assays above
